# Reference: PubChem BioAssay (Tox21)
# Values joined by “and” are separate entries in the source; they are usually repeats but may differ in a detail not shown here. Equal values may be shown once. Results filed as inconclusive are left out. Entries that show only a call come without a potency. Active and inactive are the calls of the source. Unless noted, calls follow the shape of the dose curve; as a rule, active = well fitted curve in the direction sought with a large enough effect in the repeat runs; inconclusive = weak or mixed curves; inactive = no such curve, though single readings can be large; an effect the other way counts as inactive or inconclusive.
# Tests used:
# [1] = qHTS assay to identify small molecule that activate the aryl hydrocarbon receptor (AhR) signaling pathway - cell viability counter screen (AID 743086);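 also: HepG2 liver cells carrying the AhR DRE luciferase reporter; series mostly up to about 70 µM; nearly all actives have a fitted effect of over 45% in size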
# Method in brief: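 HepG2-AhR-luc (HG2L7.5c1) cells, 4000/well, were preincubated 5 h at 37C, exposed to compound in qHTS format for 24 hr at 37C, then given CellTiter-Fluor for 30 min; viability was read as fluorescence in the reporter wells.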
# [2] = qHTS assay to identify small molecule antagonists of the peroxisome proliferator-activated receptor gamma (PPARg) signaling pathway - cell viability counter screen (AID 743194); also: nearly all actives have a fitted effect of over 55% in size
# Method in brief: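 PPARg-UAS-bla HEK293H cells were plated, rested 5 h at 37 C, then treated with compounds plus rosiglitazone (50 nM final) for 17 h at 37 C; viability was then read by CellTiter-Glo luminescence after 30 min at room temperature.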
# [3] = qHTS assay for small molecule agonists of the antioxidant response element (ARE) signaling pathway (AID 743202; active = well fitted activation curve with a large enough effect in the signal ratio in the repeat runs, not every such curve was filed as active; the % refers to the signal ratio; also: potency is read from the fitted curve at half-maximal effect)
# Method in brief: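 Steps: seed ARE-bla HepG2 cells (2,000/well); incubate 5 h at 37 C; add compounds by pin tool; incubate 16 h at 37 C; add FRET substrate; read fluorescence after 2 h at RT.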
# [4] = qHTS assay for small molecule agonists of the antioxidant response element (ARE) signaling pathway - cell viability counter screen (AID 743203; calls by dose curve; also: nearly all actives have a fitted effect of over 55% in size)
# Method in brief: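 Viability counter screen: CellTiter-Glo luminescence, read after 30 min at room temperature, in ARE-bla HepG2 wells. Compound exposure lasted 16 h at 37C/5% CO2, following a 5 h pre-incubation of the cells after plating.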
# [5] = qHTS assay to identify small molecule agonists of the peroxisome proliferator-activated receptor delta (PPARd) signaling pathway - cell viability counter screen (AID 743211); also: nearly all actives have a fitted effect of over 55% in size
# Method in brief: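 PPARd-bla HEK293H cells (UAS-beta-lactamase reporter) were treated with compounds for 17 h at 37 C. Viability was then read in the same wells by CellTiter-Glo luminescence after 30 min at room temperature.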
# [6] = molecular target: Peroxisome proliferator-activated receptor delta (Homo sapiens) (UniProt Q03181); experiment: qHTS assay to identify small molecule agonists of the peroxisome proliferator-activated receptor delta (PPARd) signaling pathway (AID 743212; calls by dose curve)
# Sequence of Peroxisome proliferator-activated receptor delta (Homo sapiens) (Q03181 whole entry, looked up): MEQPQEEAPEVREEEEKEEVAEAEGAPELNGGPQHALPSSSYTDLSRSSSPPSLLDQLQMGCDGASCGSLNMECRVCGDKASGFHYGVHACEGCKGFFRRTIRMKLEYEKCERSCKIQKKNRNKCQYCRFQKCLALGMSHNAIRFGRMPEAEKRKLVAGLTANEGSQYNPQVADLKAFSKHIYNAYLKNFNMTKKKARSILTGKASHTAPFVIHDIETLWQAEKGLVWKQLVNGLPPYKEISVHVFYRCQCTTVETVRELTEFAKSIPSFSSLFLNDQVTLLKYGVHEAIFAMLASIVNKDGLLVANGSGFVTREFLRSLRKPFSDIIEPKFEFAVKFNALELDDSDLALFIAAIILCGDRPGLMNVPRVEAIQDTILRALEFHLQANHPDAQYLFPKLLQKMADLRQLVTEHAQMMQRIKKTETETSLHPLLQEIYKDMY
# Method in brief: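 Cells expressing a UAS-driven beta-lactamase reporter (PPARd-bla HEK293H) were given test compounds after a 5 h settle and kept at 37 C. Reporter activity was then measured as FRET fluorescence using LiveBLAzer B/G substrate.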
# [7] = qHTS assay to identify small molecule antagonists of the peroxisome proliferator-activated receptor delta (PPARd) signaling pathway - cell viability counter screen (AID 743213); also: nearly all actives have a fitted effect of over 50% in size
# Method in brief: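 PPARd-bla HEK293H cells (3000/well) got compound plus 300 nM L165041 agonist for 17 h at 37 C. Viability in the same wells came from CellTiter-Glo luminescence after 30 min at room temperature.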
# [8] = molecular target: Peroxisome proliferator-activated receptor delta (Homo sapiens) (UniProt Q03181); experiment: qHTS assay to identify small molecule antagonists of the peroxisome proliferator-activated receptor delta (PPARd) signaling pathway (AID 743215; active = well fitted inhibition curve with a large enough effect in the signal ratio in the repeat runs, not every such curve was filed as active; the % refers to the signal ratio;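 also: cells stimulated with agonist L165041 at 300 nM final during compound exposure; series mostly up to about 62 µM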)
# Method in brief: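 Agonist L165041 (300 nM final) added with compound to PPARd-bla HEK293H UAS-bla reporter cells; 17 h incubation at 37 C. Read-out: LiveBLAzer FRET substrate, 2 h at room temperature, fluorescence intensity.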
# [9] = qHTS assay to identify small molecule agonists of the farnesoid-X-receptor (FXR) signaling pathway - cell viability counter screen (AID 743218); also: nearly all actives have a fitted effect of over 45% in size
# Method in brief: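 Viability counter screen in the same wells: CellTiter-Glo luminescence, 30 min room-temperature incubation, measured after the beta-lactamase read. Cells were GeneBLAzer FXR-UAS-bla HEK 293T, compound-treated 16 h at 37C.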
# [10] = qHTS assay to identify small molecule antagonists of the farnesoid-X-receptor (FXR) signaling pathway - cell viability counter screen (AID 743221; active = well fitted cell-killing curve with a large enough effect in the repeat runs, not every such curve was filed as active; also: nearly all actives have a fitted effect of over 50% in size)
# Method in brief: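 FXR-UAS-bla HEK 293T cells were treated with test compounds plus chenodeoxycholic acid (50 uM final) for 16 h at 37 C. Cell viability in the same wells was then read as CellTiter-Glo luminescence after 30 min at room temperature.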
# [11] = molecular target: Vitamin D3 receptor (Homo sapiens) (UniProt P11473); experiment: qHTS assay to identify small molecule agonists of the vitamin D receptor (VDR) signaling pathway (AID 743222; calls by dose curve)
# Sequence of Vitamin D3 receptor (Homo sapiens) (P11473 whole entry, looked up): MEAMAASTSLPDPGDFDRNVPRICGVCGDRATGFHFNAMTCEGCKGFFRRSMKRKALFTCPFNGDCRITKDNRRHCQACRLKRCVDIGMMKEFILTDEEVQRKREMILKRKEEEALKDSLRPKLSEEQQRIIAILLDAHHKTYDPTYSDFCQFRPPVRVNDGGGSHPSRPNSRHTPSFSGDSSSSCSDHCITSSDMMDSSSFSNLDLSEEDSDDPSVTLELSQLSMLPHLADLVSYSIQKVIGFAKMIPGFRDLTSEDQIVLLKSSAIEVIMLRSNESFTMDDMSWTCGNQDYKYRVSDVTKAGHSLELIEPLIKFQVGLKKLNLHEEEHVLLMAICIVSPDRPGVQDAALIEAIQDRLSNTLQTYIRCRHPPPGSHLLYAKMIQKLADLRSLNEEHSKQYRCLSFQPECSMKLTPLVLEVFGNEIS
# Method in brief: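 Agonist mode, beta-lactamase reporter: fluorescence from LiveBLAzer B/G FRET substrate (2 h, room temperature) read after 16 h compound treatment at 37 C of VDR-bla cells, which were pre-incubated 4 h after seeding.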
# [12] = molecular target: Vitamin D3 receptor (Homo sapiens) (UniProt P11473); experiment: qHTS assay to identify small molecule antagonists of the vitamin D receptor (VDR) signaling pathway (AID 743223; active = well fitted inhibition curve with a large enough effect in the signal ratio in the repeat runs, not every such curve was filed as active; the % refers to the signal ratio)
# Method in brief: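 VDR-bla cells were plated, incubated 4 h at 37C, then given compound and 1alpha,25-dihydroxyvitamin D3 (3 nM final). After 16 h at 37C, LiveBLAzer B/G FRET substrate was added for 2 h at room temperature and fluorescence read.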
# [13] = qHTS assay to identify small molecule agonists of the vitamin D receptor (VDR) signaling pathway - cell viability counter screen (AID 743224); also: series mostly up to about 63 µM; nearly all actives have a fitted effect of over 50% in size
# Method in brief: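 Counter screen run in the same wells as the VDR-bla reporter assay: CellTiter-Glo luminescence, 30 min at room temperature, after 16 h compound treatment at 37C of cells pre-plated for 4 h.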
# [14] = molecular target: Peroxisome proliferator-activated receptor gamma (Homo sapiens) (UniProt P37231); experiment: qHTS assay to identify small molecule agonists of the peroxisome proliferator-activated receptor gamma (PPARg) signaling pathway (AID 743094; active = well fitted activation curve with a large enough effect in the signal ratio in the repeat runs, not every such curve was filed as active; the % refers to the signal ratio)
# Sequence of Peroxisome proliferator-activated receptor gamma (Homo sapiens) (P37231 whole entry, looked up): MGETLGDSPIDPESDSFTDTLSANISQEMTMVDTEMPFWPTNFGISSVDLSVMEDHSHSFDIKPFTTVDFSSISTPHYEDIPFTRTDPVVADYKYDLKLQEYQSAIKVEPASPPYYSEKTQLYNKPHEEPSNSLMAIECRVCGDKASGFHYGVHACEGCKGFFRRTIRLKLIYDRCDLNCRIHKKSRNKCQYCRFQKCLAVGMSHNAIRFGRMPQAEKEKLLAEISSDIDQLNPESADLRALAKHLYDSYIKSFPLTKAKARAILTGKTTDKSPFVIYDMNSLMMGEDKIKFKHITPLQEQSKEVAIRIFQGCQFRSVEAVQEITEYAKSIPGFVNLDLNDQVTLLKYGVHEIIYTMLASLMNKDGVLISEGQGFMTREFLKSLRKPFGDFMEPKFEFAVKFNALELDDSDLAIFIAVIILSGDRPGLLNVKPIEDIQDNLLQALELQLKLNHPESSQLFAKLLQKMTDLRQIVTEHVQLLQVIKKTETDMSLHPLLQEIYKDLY
# Method in brief: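 Agonist activity was taken from a beta-lactamase reporter (FRET substrate, 1 h at room temperature) in HEK293H cells carrying a PPARg UAS-bla construct. Compounds in DMSO were incubated 17 h at 37C after a 5 h cell pre-incubation.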
# [15] = qHTS assay for small molecule activators of the heat shock response signaling pathway - cell viability counter screen (AID 743209); also: nearly all actives have a fitted effect of over 50% in size
# Method in brief: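 Cytotoxicity counter screen run in the same wells as the heat-shock bla reporter assay: HeLa HSE-bla cells, 5 h compound exposure at 37 C, viability read by CellTiter-Glo luminescence.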
# [16] = qHTS assay for small molecule activators of the heat shock response signaling pathway (AID 743210; active = well fitted activation curve with a large enough effect in the signal ratio in the repeat runs, with a control signal flat, not every such curve was filed as active; the % refers to the signal ratio;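 also: HeLa cells with beta-lactamase reporter driven by heat shock elements; series mostly up to about 63 µM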)
# Method in brief: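 Activation of heat shock element-controlled beta-lactamase expression is measured in HeLa cells by LiveBLAzer FRET fluorescence, with compound exposure lasting 5 h at 37 C and substrate loading 2.5 h at room temperature.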
# [17] = qHTS assay to identify small molecule antagonists of the vitamin D receptor (VDR) signaling pathway - cell viability counter screen (AID 743225); also: nearly all actives have a fitted effect of over 50% in size
# Method in brief: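 VDR-bla HEK 293T cells, 4 h pre-incubation at 37C, then compound plus 1-alpha,25-dihydroxyvitamin D3 (3 nM final) for 16 h. After the beta-lactamase FRET read, CellTiter-Glo was added to the same wells; luminescence after 30 min at room temperature.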
# [18] = molecular target: Peroxisome proliferator-activated receptor gamma (Homo sapiens) (UniProt P37231); experiment: qHTS assay to identify small molecule antagonists of the peroxisome proliferator-activated receptor gamma (PPARg) signaling pathway (AID 743191; calls by dose curve; also: nearly all actives have a fitted effect of over 30% in size; also: potency is read from the fitted curve at half-maximal effect)
# Method in brief: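 GeneBLAzer PPARg UAS-bla HEK293H cells carrying a UAS-driven beta-lactamase reporter were plated at 3000 cells/well, preincubated 5 h at 37C, then given compound for 17 h at 37C; LiveBLAzer B/G FRET substrate was read after 1 h at room temperature.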
# [19] = molecular target: Bile acid receptor (Homo sapiens) (UniProt Q96RI1); experiment: qHTS assay to identify small molecule antagonists of the farnesoid-X-receptor (FXR) signaling pathway (AID 743217; active = well fitted inhibition curve with a large enough effect in the signal ratio in the repeat runs, not every such curve was filed as active; the % refers to the signal ratio)
# Sequence of Bile acid receptor (Homo sapiens) (Q96RI1 whole entry, looked up): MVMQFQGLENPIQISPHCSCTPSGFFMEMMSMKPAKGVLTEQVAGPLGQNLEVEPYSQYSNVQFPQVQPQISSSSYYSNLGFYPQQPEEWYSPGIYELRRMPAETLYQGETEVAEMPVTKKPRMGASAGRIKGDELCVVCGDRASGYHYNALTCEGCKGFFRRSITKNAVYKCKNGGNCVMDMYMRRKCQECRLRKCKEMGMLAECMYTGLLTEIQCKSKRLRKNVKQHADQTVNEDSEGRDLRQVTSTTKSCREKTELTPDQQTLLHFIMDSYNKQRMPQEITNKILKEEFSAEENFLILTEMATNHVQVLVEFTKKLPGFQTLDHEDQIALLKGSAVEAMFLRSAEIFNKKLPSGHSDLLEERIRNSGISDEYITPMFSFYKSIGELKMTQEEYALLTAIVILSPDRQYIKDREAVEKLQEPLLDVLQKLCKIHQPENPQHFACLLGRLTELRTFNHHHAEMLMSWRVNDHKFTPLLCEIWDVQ
# Method in brief: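 Antagonist mode: chenodeoxycholic acid at 50 uM final stimulates a UAS-driven beta-lactamase reporter in HEK 293T FXR-bla cells during 16 h, 37C compound exposure. Read-out is FRET substrate fluorescence after 2 h at room temperature.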
# [20] = molecular target: Bile acid receptor (Homo sapiens) (UniProt Q96RI1); experiment: qHTS assay to identify small molecule agonists of the farnesoid-X-receptor (FXR) signaling pathway (AID 743220; active = well fitted activation curve with a large enough effect in the signal ratio in the repeat runs, not every such curve was filed as active; the % refers to the signal ratio)
# Method in brief: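 FXR-UAS-bla HEK 293T cells carrying a UAS-driven beta-lactamase reporter were plated for 5 h at 37C/5% CO2, then exposed to DMSO-dissolved Tox21 10K compounds for 16 h at 37C. A LiveBLAzer B/G FRET substrate was loaded for 2 h at room temperature before fluorescence reading.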
SMILES,outcome [1],outcome [2],Potency [3],outcome [4],outcome [5],outcome [6],outcome [7],Potency [8],outcome [9],outcome [10],outcome [11],outcome [12],outcome [13],outcome [14],outcome [15],outcome [16],outcome [17],Potency [18],outcome [19],outcome [20]
C=CC(N)=O,inactive,inactive,inactive,inactive,inactive,inactive,inactive,inactive,inactive,inactive,inactive,inactive,inactive,–,–,–,–,–,–,–
CCCCN(CCCC)SN(C)C(=O)Oc1cccc2c1OC(C)(C)C2,inactive,–,inactive,inactive,inactive,inactive,inactive,inactive,–,inactive,inactive,inactive,inactive,inactive,inactive,inactive,inactive,–,–,–
C=CCO,inactive,inactive,inactive,inactive,inactive,inactive,inactive,inactive,inactive,inactive,–,–,inactive,–,inactive,–,inactive,–,–,–
NCC(O)c1ccc(O)cc1 (stereo unspecified),inactive,inactive,inactive,inactive,inactive,–,inactive,–,–,inactive,inactive,inactive,inactive,inactive,–,–,inactive,–,–,–
CCCC1COC(Cn2cncn2)(c2ccc(Cl)cc2Cl)O1 (stereo unspecified),inactive,inactive,–,inactive,inactive,inactive,inactive,inactive,–,inactive,inactive,inactive,inactive,inactive,–,–,inactive,inactive,inactive,inactive
CN1C(=O)CN=C(c2ccccc2)c2cc(Cl)ccc21,inactive,inactive,inactive,inactive,inactive,–,inactive,–,inactive,inactive,inactive,inactive,inactive,–,inactive,inactive,inactive,–,inactive,inactive
CC(C)NC(=O)N1CC(=O)N(c2cc(Cl)cc(Cl)c2)C1=O,inactive,inactive,inactive,inactive,inactive,inactive,inactive,inactive,inactive,inactive,–,–,inactive,inactive,–,–,–,inactive,–,–
CC(C)OC(=O)Nc1cccc(Cl)c1,inactive,inactive,inactive,inactive,inactive,inactive,inactive,inactive,–,inactive,inactive,inactive,inactive,inactive,inactive,–,inactive,–,inactive,inactive
CC(C)(C)C(O)(CCc1ccc(Cl)cc1)Cn1cncn1 (stereo unspecified),inactive,inactive,–,inactive,inactive,inactive,inactive,inactive,–,inactive,inactive,inactive,inactive,–,–,inactive,–,inactive,–,–
C1CC2OC2CC1C1CO1 (stereo unspecified),–,inactive,inactive,inactive,inactive,inactive,inactive,inactive,inactive,inactive,inactive,inactive,inactive,inactive,inactive,inactive,–,inactive,inactive,inactive
CCNc1nc(NC(C)(C)C)nc(SC)n1,inactive,inactive,–,inactive,inactive,inactive,inactive,inactive,inactive,inactive,inactive,inactive,inactive,inactive,–,inactive,inactive,inactive,inactive,inactive
O=C(NC(=O)c1c(F)cccc1F)Nc1cc(Cl)c(OC(F)(F)C(F)C(F)(F)F)cc1Cl (stereo unspecified),inactive,inactive,–,inactive,inactive,–,inactive,–,inactive,inactive,inactive,inactive,inactive,inactive,inactive,inactive,inactive,–,inactive,inactive
COC(=O)NC(=S)Nc1ccccc1NC(=S)NC(=O)OC,inactive,inactive,–,inactive,inactive,inactive,inactive,inactive,inactive,inactive,inactive,inactive,inactive,inactive,–,inactive,inactive,inactive,inactive,inactive
Nc1ccc(Br)cc1,inactive,inactive,inactive,inactive,inactive,inactive,inactive,inactive,inactive,inactive,–,–,–,inactive,inactive,inactive,–,–,inactive,inactive
CON(C)C(=O)Nc1ccc(Cl)c(Cl)c1,inactive,inactive,inactive,inactive,inactive,inactive,–,inactive,–,inactive,inactive,inactive,inactive,inactive,inactive,inactive,inactive,–,–,–
CCc1cccc(C)c1N(C(=O)CCl)C(C)COC (stereo unspecified),inactive,inactive,8.14 µM (active) and 19.3 µM (active),inactive,inactive,–,inactive,–,–,inactive,inactive,inactive,inactive,–,inactive,inactive,–,21.9 µM (active),–,–
Clc1ccccc1Cl,inactive,inactive,inactive,inactive,inactive,inactive,inactive,inactive,inactive,inactive,inactive,inactive,inactive,inactive,–,inactive,inactive,–,inactive,inactive
CC(NC(C)(C)C)C(=O)c1cccc(Cl)c1 (stereo unspecified),inactive,inactive,inactive,inactive,inactive,–,inactive,–,–,inactive,inactive,inactive,inactive,–,inactive,–,–,–,–,–
CN(C)[C@@H]1C(=O)C(C(N)=O)=C(O)[C@@]2(O)C(=O)C3=C(O)c4c(O)cccc4[C@@](C)(O)[C@H]3C[C@@H]12,inactive,inactive,–,inactive,inactive,inactive,inactive,inactive,inactive,inactive,–,–,–,inactive,–,–,–,–,–,inactive
